Assay outcomes as filed in PubChem.
GLS inhibitor – qHTS for Inhibitors of Glutaminase (GLS); Glutaminase kidney isoform, mitochondrial (Homo sapiens), O94925; GLS enzymatic activity, qHTS titration; Potency, µM (doses to about 45.5 µM), for inactives: at the highest dose activity change, negative = inhibition, actives largely listed as inhibitors; 410,000 compounds, 0.21% hits; AID 624170, 2012; note: potency is the fitted concentration of half-maximal effect
Target sequence (O94925 whole entry, looked up, canonical isoform): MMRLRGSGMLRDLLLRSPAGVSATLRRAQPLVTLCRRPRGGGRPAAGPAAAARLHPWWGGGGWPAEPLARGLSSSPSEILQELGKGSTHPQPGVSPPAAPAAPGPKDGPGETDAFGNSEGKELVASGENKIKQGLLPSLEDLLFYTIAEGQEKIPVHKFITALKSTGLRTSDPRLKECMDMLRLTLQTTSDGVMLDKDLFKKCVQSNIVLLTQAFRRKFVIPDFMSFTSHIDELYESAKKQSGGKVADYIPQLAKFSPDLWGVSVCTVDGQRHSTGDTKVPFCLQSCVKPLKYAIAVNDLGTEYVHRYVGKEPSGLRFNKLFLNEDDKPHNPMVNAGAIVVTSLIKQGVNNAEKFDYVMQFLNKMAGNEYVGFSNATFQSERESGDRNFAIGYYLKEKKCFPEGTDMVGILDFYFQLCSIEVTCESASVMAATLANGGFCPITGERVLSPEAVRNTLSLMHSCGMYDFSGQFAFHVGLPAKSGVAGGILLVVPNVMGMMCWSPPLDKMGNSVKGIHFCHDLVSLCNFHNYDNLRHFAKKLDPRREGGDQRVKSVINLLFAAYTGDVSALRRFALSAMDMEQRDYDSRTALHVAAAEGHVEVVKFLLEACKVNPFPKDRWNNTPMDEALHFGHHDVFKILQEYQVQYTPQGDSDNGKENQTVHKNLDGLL
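Two-point fluorescence kinetic (t0, 30 min RT) for hKGA; glutamate detected via glutamate oxidase–HRP–Amplex Red. Substrate: 1 mM L-glutamine solution; buffer 45 mM KH2PO4, pH 8.2.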
LDHA inh – qHTS assay for inhibitors of human lactate dehydrogenase. 480,000 compounds, 0.15% hits. purified LDHA, NADH/diaphorase-resazurin fluorescence; stronger effect = lower value. activity change, % (values are at about 110 or 230 µM). AID 1347041, 2019. L-lactate dehydrogenase A chain (Homo sapiens), P00338; in the data active = activity change below about -30%; inconclusive = mostly about -25% to -30%;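 note: plate controls were DMSO wells for no effect and wells without enzyme for full effect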
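Resorufin fluorescence (ex540/em590), read at 0 and 20 min after diaphorase/resazurin addition, reports the NADH left after a 5 min room-temperature reaction of 2 nM human LDH5 with 0.06 mM NADH and 0.2 mM pyruvate.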
IDH1 R132H inh – qHTS for Inhibitors of mutant isocitrate dehydrogenase 1 (IDH1): qHTS; IDH1-R132H enzyme, NADPH consumption, diaphorase/resazurin fluorescence; Potency, µM (doses to about 76.6 µM), without a hit: at the highest dose activity change, negative = inhibition, hits mostly inhibitors; 390,000 compounds, 0.093% hits; AID 602179, 2012; note: potency is the fitted concentration of half-maximal effect; nearly all actives have a fitted effect of over 65% in size
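IDH1-R132H (0.5 ug/mL) preincubated 30 min with compound, then NADPH (0.016 mM) and alpha-KG (2 mM) added; 80 min at RT, pH 7.5. Remaining NADPH coupled via diaphorase/resazurin to fluorescence (540/590 nm); concentration-response curves normalized to no-enzyme control.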
TrxR1 inh – qHTS Assay for Inhibitors of Mammalian Selenoprotein Thioredoxin Reductase 1 (TrxR1): qHTS; recombinant rTrxR1, NADPH fluorescence consumption, selenite substrate; Potency, µM (titrated, usually from 114 µM), without a hit: top-dose activity change, negative = inhibition, usual class: inhibitors; 390,000 compounds, 1% hits; AID 588453, 2011; note: potency is the fitted concentration of half-maximal effect; nearly all actives have a fitted effect of over 65% in size
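Rat TrxR1 (90 nM in the dispensed reagent) was pre-reduced with 400 uM NADPH for 5 min at room temperature, then incubated with compound for 15 min. After 400 uM selenite was added, NADPH fluorescence (Ex 340/Em 450 nm) was followed for 8 min.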
PKM2 activator – qHTS Assay for Activators of Human Muscle isoform 2 Pyruvate Kinase. Pyruvate kinase PKM (Homo sapiens), P14618. purified PKM2, Kinase-Glo ATP luminescence, activation; response scale: 0% is enzyme alone, no compound. Potency, µM (top dose mostly 57.5 µM), for inactives: at the highest dose activation, most hits filed as activators. 260,000 compounds, 0.34% hits. AID 1631, 2009; note: potency is the fitted concentration of half-maximal effect; nearly all actives have a fitted effect of over 55% in size
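ATP formation by purified human PK-M2, quantified via coupled luciferase luminescence after 1 h at room temperature with 0.1 mM ADP and 0.5 mM PEP final.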
TrxR1 substrate – qHTS Assay for Substrates of Mammalian Selenoprotein Thioredoxin Reductase 1 (TrxR1): qHTS | purified TrxR1 substrate turnover, NADPH consumption readout | Potency, µM (top dose mostly 114 µM), for the others: top-dose activity change, negative = substrate turnover | AID 588456, 2011 | 390,000 compounds, 0.01% hits; note: potency is the fitted concentration of half-maximal effect; nearly all actives have a fitted effect of over 50% in size
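Rat TrxR1, dispensed at 90 nM, was prereduced with 400 uM NADPH (final) for 5 min at ~22 deg C, then incubated with compound 15 min before 400 uM selenite. A first-read NADPH fluorescence drop versus no-compound background flagged substrates.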
Active calls of the source: *; u = inconclusive; x = no result shown; [ ] = remark or other dose. Sampled rows, rich in hits. Any-hit rate of the full collection: about 1.4%. Unless noted, calls come from the whole dose curve; as a rule, active = well fitted curve in the direction sought with a large enough effect; inconclusive = small, poorly fitted or top-dose-only effect, or another doubt; inactive = no such curve, though single readings can be large; an effect the other way counts as inactive or inconclusive. Unless noted, % is set by controls: 0 for no effect and ±100 for the full control effect.

SMILES	GLS inhibitor	LDHA inh	IDH1 R132H inh	TrxR1 inh	PKM2 activator	TrxR1 substrate
O=C(c1ccc(F)cc1)N1c2nc(-c3ccco3)nn2C2(CCCCC2)[C@@H]2CCCC[C@@H]21	-27.6%	-3.7	-2.6%	u	x	1.4%
CCc1ccc2oc(=O)cc(CN3CCC4(CC3)OCCO4)c2c1	x	0.1	x	x	x	x
CNC(=O)COC(=O)c1cc(-c2ccco2)nc2ccccc12	u	3.1	0.0%	10µM*	u	1.3%[57.1 µM]
CN(C)CC(=O)N1CCN(C(=O)C=C(C2CC2)C2CC2)CC1	x	-0.8	x	x	x	x
COc1cccc(C2=NN3C(C2)c2cccc(OC)c2OC32CCN(S(C)(=O)=O)CC2)c1 (stereo not given)	x	2.8	x	x	x	x
CSc1cccc(NC(=O)COc2coc(CN3CCSCC3)cc2=O)c1	x	-37.9*	x	x	x	x
CC(=O)N1CCN(C(C(=O)O)c2cn(CC(=O)O)c3cc(F)ccc23)CC1 (stereo not given)	x	0.5	x	x	x	x
CCOC(=O)N1C=CC=C[C@@H]2[C@@H](N3C(=O)c4ccccc4C3=O)C(=O)N21	4.5%	-7.6	-2.6%	15.8µM*	-2.4%	6.6%
O=C(O)CCCNS(=O)(=O)c1ccc(Cl)c(Cl)c1	x	-0.8	x	x	x	x
COc1ccc(NC(=O)COc2coc(CN3CCSCC3)cc2=O)cc1	x	-13.2	x	x	x	x
CC(NCC(=O)Nc1ccccc1C(=O)NC1CC1)c1ccc(S(N)(=O)=O)cc1 (stereo not given)	1.0%	-32.7*	-0.2%	22.8%	x	1.8%
Cc1cc(C(=O)Nc2ccc(Cl)cc2)c(C)n1-c1ccccc1	-2.3%	0.2	30.4%	-2.3%[57.1 µM]	-6.6%	-8.4%[57.1 µM]
O=C(COC(=O)c1ccco1)NCc1ccccc1Cl	5.6%	-2.5	7.6%	25.7%	-1.8%	4.8%
O=C(/C=C/c1cccc([N+](=O)[O-])c1)c1ccco1	0.5%	-0.9	-8.3%	17.8µM*	0.3%	-4.4%
O=C(CCN1CCC(c2cccs2)=N1)c1cccs1	0.8%	2.0	8.5%	22.4µM*	-5.7%	-0.5%
CCCCc1nc(S(=O)(=O)c2ccc(Cl)cc2)c(N2CCOCC2)o1	-5.7%	-5.8	3.2%	1.58µM*	5.3%	0.5%[11.4 µM]
COCCn1nnnc1C(c1cc2c(C)cc(C)cc2[nH]c1=O)N1CCCCCC1 (stereo not given)	-6.0%	8.7	5.0%	39.8µM*	-16.5%	0.0%
CCOC(=O)c1oc2ccccc2c1NC(=O)CCl	7.0%	-16.5	-8.6%	22.4µM*	3.6%	-10.0%
Cn1c2ccccc2c(=O)c2c(=O)n(-c3ccc(F)cc3)c(-c3cccs3)nc21	6.5%	10.5	-16.0%	25.7%	-10.7%	5.6%
Cc1ccc(C(=O)CCN2CCCCCC2)cc1	x	-9.8	x	x	x	x
CCc1cccc(NC(=O)CSc2ncc3c(n2)-c2ccccc2N(CC)S3(=O)=O)c1	-14.4%	-5.9	15.4%	-4.9%[57.1 µM]	x	-0.7%[57.1 µM]
N#Cc1c(-c2ccccc2)cc(-c2cccs2)nc1S(=O)Cc1ccccc1 (stereo not given)	x	4.4	x	x	x	x
C=C(C)CSC1=C(C#N)C(c2sccc2C)CC(=O)N1 (stereo not given)	x	13.0	x	x	x	x
O=C1C(=O)C(c2ccc(O)cc2O)Oc2cc(O)cc(O)c21 (stereo not given)	x	6.4	x	4.47µM*	x	-8.4%
Cc1oc2cc(O)ccc2c(=O)c1-c1nc2ccccc2s1	x	5.2	x	x	x	x
SMILES	GLS inhibitor	LDHA inh	IDH1 R132H inh	TrxR1 inh	PKM2 activator	TrxR1 substrate
O=C(O)CC/C(=N\Nc1ccc(S(=O)(=O)N2CCOCC2)cc1[N+](=O)[O-])c1cccs1	-9.6%	-8.9	-6.4%	u	-5.6%	79.4µM*
C#CCN1CCC(C(=O)NCCNC(=O)C2CC2)CC1	x	0.0	x	x	x	x
CCCCC(=O)N(C)c1c(CC)nc2c(OCC(=O)N3CCOCC3)cccn12	-7.1%	-37.3*	x	x	x	x
CC1=C(CC(=O)O)c2cc(F)ccc2/C1=C/c1ccc(S(C)=O)cc1 (stereo not given)	-1.6%	-7.8	-14.8%	35.5µM*	x	-3.9%
CSc1ccccc1OCc1cc(C(=O)N(C)Cc2ccc(C)o2)no1	5.3%	-1.2	0.9%	35.5µM*	x	1.2%
CN(C)S(=O)(=O)c1cccc(NC(=S)Nc2ccc(Cl)cc2Cl)c1	-0.4%	-3.6	3.6%	u	1.9%	-12.2%
Cc1ccc(S(=O)(=O)Oc2ccc3c(C)cc(=O)oc3c2)cc1	x	-3.7	x	x	x	x
O=C(COc1ccc(F)cc1)Nc1ccc2oc(-c3cccc(Cl)c3)nc2c1	x	2.3	x	x	x	x
NC(=S)NN=C1c2ccccc2-c2c(F)c(F)c(F)c(F)c21	-6.0%	-8.4	2.5%	56.2µM*	x	-10.1%
CC(C)N(CCC(=O)c1ccc2ccccc2c1)Cc1ccccc1	16.3%	-7.8	3.5%	3.16µM*	x	25.3%[57.1 µM]
CCc1cccc(NC(=O)CSC2=NS(=O)(=O)c3ccccc32)c1	5.4%	2.2	-7.2%	3.16µM*	13.0%	3.2%[57.1 µM]
COc1ccc(OCc2nn3c(Cn4cnc5ccccc54)nnc3s2)cc1	-15.0%	2.4	5.6%	-1.9%	25.1µM*	2.2%
Cc1cc(C(C)(C)C)ccc1OCCOCCN1CCCC1	29.4%	-11.0	5.9%	6.4%[57.1 µM]	1.4%	5.4%[57.1 µM]
CCCN1C(=O)/C(=c2\sc3nc(=O)c(Cc4ccc(C)cc4)nn3c2=O)c2ccccc21	0.0%	-0.2	3.8%	u	3.4%	-6.6%
C/C=C/C=C\C(=O)Nc1cccc(C2=NOC3(C2)C[C@@H](C(N)=O)N(C(=O)/C(C)=C/C)C3)c1 (stereo not given in full)	-29.3%	0.4	1.4%	11.2µM*	u	2.4%[57.1 µM]
CC1CCCN(C(=O)CSc2nnc(-c3ccccc3)o2)C1 (stereo not given)	x	-3.2	x	x	x	x
Cc1oc2ncn(C)c(=O)c2c1C(=O)NC(C)c1ccccc1 (stereo not given)	11.2µM*	-5.2	13.3%	-4.0%	x	-11.4%
CCN(CC)S(=O)(=O)c1ccc(Cl)c(NC(=O)CSc2nnc(C3CC3)n2C2CC2)c1	x	8.6	x	x	x	x
Cc1ccc(C(C)NC(=O)Nc2ccc(Cl)cc2F)cc1C (stereo not given)	x	0.9	x	x	x	x
CCOC(=O)c1cc(C)sc1/N=C/C1=C(O)CCCC1=O	1.0%	19.3	8.4%	20µM*	1.8%	3.0%
N#Cc1ccc(C(=O)CN2CCN(c3ccccc3)CC2)cc1	-12.5%	-1.4	8.7%	50.1µM*	x	5.5%
